Compound activity as filed in PubChem BioAssay.
Rows were chosen to be rich in hits. Some 21% of all compounds tested hit in one or more screens of this group.
Pf growth 96h = P. falciparum growth inhibition at 96 hours; P. falciparum luciferase reporter growth, 96 h; Potency, µM (top dose mostly 28.7 µM), usual class: inhibitors; 320,000 tested, 6.9% active; AID 504834
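Plates of compound plus infected erythrocytes (2% hematocrit, 0.05% parasitemia final) incubate 96 hours, 37 C, 5% CO2. Detection reagent added; reduced luminescence from the parasites' luciferase reporter flags inhibition.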
Shiga inhibitor = inhibitors of Shiga toxin in Vero cells; Vero cells, Shiga toxin protein synthesis inhibition reporter; inhibition, % at 38.7 µM; 290,000 tested, 9.2% active; in the data active means inhibition mostly above about 28%, no sharp cut-off; inactive means mostly below about 43%
Pf growth 48h = P. falciparum growth inhibition at 48 hours (one generation); P. falciparum luciferase growth in erythrocytes, 48 h; 310,000 tested, 5.9% active; Potency, µM (titrated, usually from 28.7 µM), usual class: inhibitors
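Firefly luciferase activity from engineered P. falciparum reports growth; inhibitors lower the luminescent signal. Cultures contained 2% hematocrit erythrocytes at 0.1% final parasitemia.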
HCMV inh = inhibitors of human cytomegalovirus. HFF cells, HCMV-luciferase reporter, 72 h; stronger effect = lower value. activity change, negative = inhibition, % at 57.5 µM. 410,000 tested, 4.5% active. AID 1259415; in the data active means activity change below about -60%; inconclusive means no clear call, values can overlap the other calls; inactive means above about -39%
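Luciferase read-out from HCMV-luciferase-infected HFFs (MOI 1 PFU/cell) 72 h post infection at 37C; compounds added after 16 h cell attachment; activity normalized between buffer-only basal and Salinomycin (10uM) inhibitor controls.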
HCV inhibitor = inhibitors of hepatitis C virus infection | Huh7.5.1 HCVcc-Cre infection, luciferase reporter, 44 h | AID 651820 | 340,000 tested, 3.4% active | Potency, µM (doses to about 41.8 µM), actives largely listed as inhibitors
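A cell-based infection assay in which seeded cells (1,000 per well) receive test compound after 4 h, are inoculated with HCVcc-Cre at approximately 0.5 moi, and are incubated 44 h before luminescence detection.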
Cycloheximide cs = counter-screen for Shiga toxin inhibitors: cycloheximide protein synthesis inhibition | cell reporter, cycloheximide protein synthesis inhibition counterscreen | max response, % | 300,000 tested, 12% active | AID 2314; in the data active means max response mostly above about 13%, no sharp cut-off; inactive means mostly below about 14%; further: read at 38.3 µM for the half of the compounds with a filed dose
Hits are given with their value; i = inactive; ? = inconclusive; nt = no result given; [ ] = remark or other dose. Unless noted, the call rests on the fitted dose curve; in most records, active means well fitted inhibition curve with a large enough effect; inconclusive means small, poorly fitted or top-dose-only effect, or another doubt; inactive means no such curve, though single readings can be large or run the other way.

SMILES	Pf growth 96h	Shiga inhibitor	Pf growth 48h	HCMV inh	HCV inhibitor	Cycloheximide cs
CCCCNc1c(C(=O)OCC)c(C)nc2c1cnn2CC	15µM	nt	?	i	?	nt
COc1ccc(/C(N)=N/OC(=O)CSc2ccccc2)cc1OC	nt	i	i	i	?	55
C=CCc1cc(C)ccc1OCCOCCn1ccnc1	i	i	i	-63.2	?	i
CCOc1ccc(OCC(=O)Nc2ccc(N3CCCCC3)cc2)cc1	?	i	i	i	?	i
CC(=O)N1CCCc2cc(S(=O)(=O)N(C)CC(=O)Nc3ccc(C)cc3C)ccc21	nt	nt	nt	i	nt	nt
Cc1nc(OCC(C)C)c2sc3nc4c(cc3c2n1)COC(C)(C)C4	i	60	i	i	i	20
CC(C)OCCCNc1ncnc2c1nc1n2CCCC1	i	i	i	i	i	17.8
Cc1c(-c2ccccc2)c(=O)oc2c(CN3CCN(C)CC3)c(O)ccc12	nt	nt	nt	i	nt	nt
CCc1cc2c(=O)c(-c3nc4ccccc4[nH]3)coc2cc1OC(=O)N1CCOCC1	i	i	i	i	i	24
CC(C)NS(=O)(=O)c1ccc(OCC(=O)Nc2ccc(F)cc2)cc1	?	i	i	i	i	i
Cc1ccc(OC(C)C(=O)N(C)c2ccccc2)c([N+](=O)[O-])n1 (stereo not drawn)	i	nt	i	i	i	nt
Cc1ccccc1Nc1ccc2nonc2c1[N+](=O)[O-]	6.6µM	i	i	i	i	i
NS(=O)(=O)c1ccc(CCNC(=O)CSc2nc3ccsc3c(=O)n2Cc2ccccn2)cc1	nt	nt	nt	i	nt	nt
CC(=O)NC(=S)Nc1sc2c(c1C#N)CCCCC2	i	84.0	i	i	?	29.6
NCCCn1c(C(=O)c2ccc(Cl)cc2)c2ccc([N+](=O)[O-])cc2[n+]1[O-]	?	nt	?	i	10µM	nt
Cc1cccc(/C=C/c2ccccc2)n1	nt	nt	nt	i	nt	nt
COc1ccc(C(=O)CCC(=O)Nc2ccc(C)c(Cl)c2)cc1	nt	nt	nt	i	nt	nt
Cc1ccccc1-c1nc(CS(=O)(=O)CC(=O)NCCCN2CC(C)CC(C)C2)c(C)o1 (stereo not drawn)	i	i	?	i	?	i
CCN(Cc1ccccc1)C(=O)CCNS(=O)(=O)c1cc(Br)cnc1N	i	i	13µM	i	i	i
CC(C)CNC(=O)COC(=O)C1c2ccccc2Oc2ccccc21	i	i	i	i	i	i
Cc1[nH]nc(NCCO)c1[N+](=O)[O-]	i	i	i	i	i	i
COc1ccc(OC)c(-n2c(SCC(=O)Nc3cccc(S(N)(=O)=O)c3)nc3ccccc3c2=O)c1	?	i	?	i	?	i
CC(=O)c1cccc(NC(=O)Nc2cccnc2)c1	nt	i	i	-77	i	i
Cc1cc(C(=O)COc2ccc(Cl)cc2Br)c(C)n1C	i	i	i	i	i	21.6
CCOc1ccc(-n2c(/C=C/c3ccccc3)nc3ccccc3c2=O)cc1	nt	nt	nt	i	nt	nt
SMILES	Pf growth 96h	Shiga inhibitor	Pf growth 48h	HCMV inh	HCV inhibitor	Cycloheximide cs
CCCC(=O)Nc1sc2c(c1C#N)CCCC2	i	73.7	i	i	?	32.8
O=C(O)c1cccc(NC(=O)c2cccc(S(=O)(=O)Nc3cccc([N+](=O)[O-])c3)c2)c1	i	nt	i	i	i	i
Cc1c(Cl)cnc(NC(=O)COC(=O)[C@H](C)NC(=O)c2ccccc2)c1Cl	i	nt	i	i	i	nt
CN(C)CC(C)(C)CNC(C(=O)Nc1ccc(Cl)cc1C(F)(F)F)c1ccccc1 (stereo not drawn)	?	i	?	i	i	i
Cc1nc(NC(=O)c2cc3c(C)nn(-c4ccccc4)c3s2)sc1C(=O)Nc1ccccc1	?	i	nt	i	i	i
Cc1cccc(C(=O)NNC(=O)c2ccc(NC(=O)C(C)(C)C)cc2)c1	i	39.1	i	i	i	30.4
O=S(=O)(NNc1cccc(Cl)n1)c1ccc(Cl)cc1	i	i	i	i	i	i
Cc1nn(CC(=O)NCCCN2C(C)CCCC2C)c(=O)c2cc3occc3n12 (stereo not drawn)	i	i	i	i	i	i
COC(=O)c1cnn(-c2ccc(C(=O)Nc3cc(OC)c(OC)c(OC)c3)cc2)c1N	nt	nt	nt	i	nt	nt
Cc1ccc(NCc2nc3ccccc3n2CCOc2ccccc2C)cc1	nt	nt	nt	i	nt	nt
O=C(Nc1ccncc1)c1cccc(F)c1	nt	i	?	i	i	i
Cc1cc(-c2csc(Nc3ccccn3)n2)ccc1F	?	115.9	i	i	6.31µM	42.4
Cc1ccc(/C=C/c2ccc3cccc(O)c3n2)s1	i	95	i	i	?	58
CC(=O)Nc1ccc(SCC(=O)c2ccc(Br)s2)cc1	i	36.9	i	i	i	21.2
CC(C)(C)c1ccc(S(=O)(=O)NCc2ccc(C(=O)N3CCCC3)cc2)cc1	?	i	nt	i	i	i
COc1cc(CN2CCN(C(=O)c3cccc4ccccc34)CC2)cc(OC)c1O	15µM	nt	i	i	i	i
CC(C)(C)OC(=O)N[C@@H](COCc1ccccc1)C(=O)N[C@@H](CO)[C@H](O)[C@@H]1C[C@@H]1C(=O)NC1CCCCC1	?	i	?	i	i	i
CC(C)(C)C(=O)Nc1ccc(-c2nnc3n2CCCCC3)cc1	?	i	i	i	i	i
Cc1cc(C)nc(SCC(=O)NNC(=O)c2cccs2)n1	i	i	i[5.75 µM]	i	?	i
COc1ccc(-c2cc(C(=O)N3CC(C)CC(C)C3)c3ccccc3n2)cc1 (stereo not drawn)	3.7µM	nt	2.94µM	i	i	nt
CC(=O)c1cccc(NC(=S)N2CCC(Cc3ccccc3)CC2)c1	i	i	?	i	i	i
COc1ccccc1N1CCN(CC(=O)Nc2ccc(S(=O)(=O)N3CCCCCC3)cc2)CC1	?	nt	?	i	?	nt
O=C(O)c1ccc(CSc2nc3ccc(NC(=O)c4ccccc4C(=O)O)cc3s2)cc1	i	i	i	i	i	i
Clc1ccc(Cl)c2sc(N3CCCC3)nc12	?	i	i	i	?	i
CCOc1ccc(C(C)=O)cc1COC(=O)c1ccc2c(c1)NC(=O)CS2	?	nt	?	i	3.5µM	nt
SMILES	Pf growth 96h	Shiga inhibitor	Pf growth 48h	HCMV inh	HCV inhibitor	Cycloheximide cs
Cc1ccccc1-c1nc2ccccc2[nH]1	i	95	i	i	i	46
CCN(CC)C1CCN(C(=O)c2ccc3nc(Cc4ccc(OC)cc4)oc3c2)C1 (stereo not drawn)	?	i	?	i	i	i
N[C@@H](C(=O)O)c1ccc(O)c(C(=O)O)c1	nt	i	nt	nt	nt	i
CCN1/C(=C/c2ccc3cc(C)ccc3[n+]2C)Sc2ccc3sccc3c21	i	i	?	-95.6	?	i
O=C1c2ccccc2C(=O)C1c1nccc2ccccc12	i	96.7	i	i	i	41.1
C/C(O)=C(\N=Nc1cc(C)ccc1O)C(N)=O	i	i	i	i	i	i
CCCc1cc(=O)oc2cc(C)cc(OCC(=O)NCc3cccnc3)c12	i	i	?	?	?	i
CCOC(=O)c1ccc(N2C(=O)C(CC(=O)NC)N(CCc3ccc(OC)c(OC)c3)C2=S)cc1 (stereo not drawn)	i	i	13µM	i	?	i
